Screening data: PubChem, NMMLSC
CIT2 TOR yeast = yeast TOR pathway CIT2-GFP modulation | S. cerevisiae CIT2-GFP strain, flow cytometry, 3 h; 100 means same as DMSO wells | GFP response vs DMSO, % at 10 µM | 320,000 compounds, 0.065% hits | AID 2029;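 active means GFP response relative to DMSO above a set limit, near the screen mean plus 3 SD, cut at about 150% in these data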;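 further: ratio of well median GFP fluorescence to mean of DMSO wells on the plate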
LAP4 TOR yeast = modulators of TOR pathway LAP4-GFP in S. cerevisiae; S. cerevisiae LAP4-GFP multiplex, flow cytometry GFP, 3 h; median GFP as percent of DMSO wells; 320,000 compounds, 0.34% hits; GFP response vs DMSO, % at 10 µM; AID 2023;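 active means GFP response vs DMSO above a set limit, about the screen mean plus 3 SD, cut at about 150% in these data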
AGP1-GFP MLPCN = alters AGP1-GFP fluorescence in TOR pathway yeast screen; S. cerevisiae AGP1-GFP multiplex flow cytometry, 3 h; GFP as percent of DMSO wells; GFP response vs DMSO, % at 10 µM; 320,000 compounds, 0.02% hits; AID 2066;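 active means GFP response relative to DMSO above a set limit, near screen average plus 3 SD, cut at about 150% in these data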;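 further: median GFP channel fluorescence of the gated AGP1 strain per well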
MEP2 TOR yeast = modulators of TOR pathway MEP2-GFP in S. cerevisiae; S. cerevisiae MEP2-GFP strain, flow cytometry GFP, 3 h; 100% = DMSO control level; 330,000 compounds, 0.51% hits; GFP response vs DMSO, % at 10 µM; AID 2016;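 active means GFP response versus DMSO above a set limit, roughly screen mean plus 3 SD, cut at about 180% in these data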;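 further: median GFP fluorescence of the barcode-gated MEP2-GFP cells per well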
RPL19A-GFP yeast = modulators of TOR pathway RPL19A-GFP in S. cerevisiae; percent response vs DMSO, % at 10 µM; S. cerevisiae RPL19A-GFP strain, flow cytometry, 3 h; active compounds read low; AID 2025; 330,000 compounds, 0.3% hits;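 active means percent response vs DMSO below 50%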;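 further: median channel GFP fluorescence of the barcoded RPL19A-GFP strain; lower means less RPL19A-GFP as with rapamycin TOR inhibition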
Myeloid diff 2 = compounds promoting myeloid differentiation | ER-HoxA9 myeloid progenitors, lysozyme-GFP differentiation, flow cytometry | calls only at 10 µM | 360,000 compounds, 1% hits;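 active means normalized GFP-positive differentiation at or above the plate's own cutoff, the solvent-only control mean plus 3 SD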;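 further: cells exposed to compound for four days before flow analysis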
Myeloid diff CP1 = myeloid differentiation induction | shares compounds with Myeloid diff 2 | ER-HoxA9 myeloid progenitors, GFP/Mac1 double-positive flow | calls only | 2,300 compounds, 2% hits | AID 651706;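 active means share of green or green-and-red cells above 9 and 9% in run 1 or 4 and 3% in run 2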
GFP autofluor = flagged as fluorescent in myeloid differentiation counter-screen. AID 651707. ER-HoxA9 myeloid progenitors, no estrogen, GFP autofluorescence flow cytometry; vehicle wells 0%, positive control 100%. 2,300 compounds, 7.4% hits. fluorescence response, % (no concentration beside the values). shares compounds with Myeloid diff 2;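 active means over 5% cells positive for green fluorescent reporter, or over 2% positive for both it and APC stain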
Numbers stand for hits; 0 = inactive; ? = inconclusive; - = not tested or not shown; + = active, no number; [ ] = remark or other dose. An excerpt weighted towards active compounds, which were near 1.8% of everything screened.

SMILES	CIT2 TOR yeast	LAP4 TOR yeast	AGP1-GFP MLPCN	MEP2 TOR yeast	RPL19A-GFP yeast	Myeloid diff 2	Myeloid diff CP1	GFP autofluor
COc1ccccc1N1C(=O)S/C(=C\c2ccc(C)s2)C1=O	0	0	0	0	0	0	0	0
Cc1ccc(F)c(NC=C2C(=O)OC(C)(C)OC2=O)c1	0	0	0	0	0	0	0	0
O=C(Nc1ccc(S(=O)(=O)Nc2nccs2)cc1)c1nn(-c2ccccc2)ccc1=O	0	0	0	0	0	0	-	-
Nc1ccc(S(=O)(=O)Nc2nccc(/C=C/c3cccc([N+](=O)[O-])c3)n2)cc1	-	-	-	-	-	0	-	-
Cc1ccccc1NC(=O)Nc1nnc(Cc2ccc([N+](=O)[O-])cc2)s1	0	0	0	0	0	0	-	-
Cc1cc(C)nc(/N=C(/NC(=O)Nc2cccc(Cl)c2)Nc2ccccc2)n1	0	0	0	0	0	0	0	0
Cc1cccc(N=CC=C2OC(C)(C)C(C)(C)O2)c1	0	0	0	0	0	+	0	0
CC(C)(C)OC(=O)NCCc1nnc(SCc2ccccc2Cl)o1	0	0	0	0	0	0	0	0
Cc1cc(Cl)ccc1OCC(=O)Nc1cccc(S(=O)(=O)NC2=NCCCCC2)c1	0	0	0	0	0	+	0	0
CCN(CC)CCOC(=O)c1ccc(N/C=C(/C#N)c2nc(-c3ccc(OC)cc3)cs2)cc1	0	0	0	0	0	0	0	0
Cc1nc(C(=O)NNC(=O)c2c(-c3c(Cl)cccc3Cl)noc2C)cs1	0	0	0	0	0	0	-	-
COc1ccc(S(=O)(=O)N2CCN(Cc3cccc(OC)c3)CC2)cc1	0	0	0	0	0	0	-	-
Cc1ccc(S(=O)(=O)N2C[C@H]3C(=O)C[C@@H](c4ccccc4)N(S(=O)(=O)c4ccccc4[N+](=O)[O-])[C@H]3C[C@H]2c2ccccc2)cc1	-	-	-	-	-	+	0	0
Cc1ccccc1N1C(=O)CSC1=C(C#N)C#N	0	0	0	0	0	0	-	-
COc1ccc(S(=O)(=O)N2CCCN(Cc3cccc(F)c3)CC2)cc1	0	-	0	0	0	0	0	0
COc1ccc2cc(C(C)c3nc4ccccc4c(=O)n3N)ccc2c1 (stereo unspecified)	0	0	0	0	0	+	0	0
C#CC[N+]1(CC#Cc2ccccc2)CCCC1	0	0	0	0	0	+	0	0
COc1ccc(Cn2c(=N)c(C(=O)NCC3CCCO3)cc3c(=O)n4ccccc4nc32)cc1 (stereo unspecified)	0	0	0	0	0	0	0	0
CCOc1ccccc1NC(=O)C(OC(=O)c1ccc(NC(=O)CC#N)cc1)c1ccccc1 (stereo unspecified)	0	0	0	0	0	+	0	5.3
Cc1cc(C)c(C)c(OC(=O)c2sc(Cl)nc2C)c1	0	0	0	0	0	-	-	-
CCOc1ccc(-n2c(C)c3c(C)nnc(C)c3c2C)cc1	-	-	-	-	-	0	0	42
C[C@@H]1CN([C@H](C)CO)S(=O)(=O)c2ccc(Br)cc2O[C@H]1CN(C)C(=O)Nc1cccc(F)c1	-	-	-	-	-	0	0	0
O=C(NC(=S)NCCN1CCOCC1)c1cccc(Cl)c1	?	0	?	218[may fluoresce violet]	24[may fluoresce violet]	0	0	0
CCOC(=O)c1c(C)nc2sc(C(N)=O)c(N)c2c1-c1ccc(OC)cc1	0	0	0	0	0	0	-	-
CC(C)(C)NS(=O)(=O)c1ccc(CCC(=O)Nc2ccc3c(c2)OCO3)cc1	0	0	0	0	0	+	0	0
SMILES	CIT2 TOR yeast	LAP4 TOR yeast	AGP1-GFP MLPCN	MEP2 TOR yeast	RPL19A-GFP yeast	Myeloid diff 2	Myeloid diff CP1	GFP autofluor
COc1ccc(OC)c(S(=O)(=O)N2CCC(C(=O)NCc3ccccc3)CC2)c1	0	0	0	0	0	0	0	0
O=C(Nc1ccon1)C1CCN(S(=O)(=O)c2cccs2)CC1	0	0	0	0	0	0	0	0
CCCS(=O)(=O)NC(=O)C1(C)CCN(C(=O)c2cccc(C(F)(F)F)c2)C1 (stereo unspecified)	-	-	-	-	-	+	0	0
COC(=O)Cc1c(O)ccn(CCc2ccc(OC)c(OC)c2)c1=O	0	0	0	0	0	0	-	-
N#CCOc1ccccc1/C=N/n1nnnc1N	0	0	0	0	0	0	-	-
COc1cccc(-c2oc3c(c2-c2ccc(OC)nc2)C(O)CCC3)c1 (stereo unspecified)	-	-	-	-	-	0	-	-
CCn1c(-c2sc(-c3ccccc3)nc2C)n[nH]c1=S	0	0	0	0	0	+	0	0
COC(=O)C1=C(C(=O)OC)SC2(S1)C(C(=O)OC)=C(C(=O)OC)SC1=C2c2cc(C)cc(C)c2NC1(C)C	0	-	0	0	0	0	-	-
Cc1ccc(S(=O)(=O)N2CCC(=O)CC2c2ccccc2)cc1 (stereo unspecified)	-	-	-	-	-	0	0	0
Cc1cc(N2CCCC2)ccc1/C=C1\NC(=S)N(C)C1=O	0	0	0	0	0	0	0	51
O=C(c1cc(Br)ccc1OC(F)F)N1CCN2CCCC2C1 (stereo unspecified)	0	0	0	0	0	0	-	-
O=C(NNC(=O)c1cccs1)c1ccc(Cl)cc1	0	0	0	0	0	0	-	-
COc1ccc(C)cc1N(CC(=O)Nc1cccnc1)S(=O)(=O)c1ccccc1	0	0	0	0	0	0	-	-
O=C(/C=C/c1cn(CC(O)CN2CCCCC2)c2ccccc12)c1ccccc1 (stereo unspecified)	-	-	-	-	-	0	-	-
C/C(=C\c1ccccc1)C(=O)Nc1nc2ccc([N+](=O)[O-])cc2s1	0	0	0	0	0	0	-	-
CCc1cn(C2CC(O)C(CO)O2)c(=O)[nH]c1=O (stereo unspecified)	0	0	0	0	0	+	0	0
COc1ccc(-n2c(SCC(N)=O)nnc2-c2ccc(NS(=O)(=O)c3ccc(C)cc3)cc2)cc1	0	0	0	0	0	+	0	0
COC(=O)CSc1[nH]c2cc(C)ccc2c1[N+](=O)[O-]	0	0	0	0	0	0	-	-
CCOC(=O)/C(=C\C=C1/Sc2ccccc2N1CC)C(C)=O	0	0	0	0	0	0	-	-
CCOC(=O)CC1C(=O)NCCN1S(=O)(=O)c1ccc(Cl)cc1 (stereo unspecified)	0	0	-	0	0	+	0	0
Cc1ccc(C(=O)NNC(=O)CSc2nnc(CNc3ccc(F)cc3)n2C)cc1	0	0	0	0	0	-	-	-
CCN(CC)S(=O)(=O)c1ccc(OC)c(NC(=O)c2ccc(=O)[nH]c2)c1	0	0	0	0	0	0	-	-
O=C1ON=C(c2ccccc2)/C1=C/c1ccccc1	0	0	0	0	0	0	-	-
